Screening results as filed in PubChem BioAssay.
VP16 counter = VP16 counterscreen qHTS for inhibitors of ROR gamma transcriptional activity. 310,000 tested, 3.5% active. Drosophila S2 Gal4-VP16 UAS-luciferase, luminescence, 20 h. Potency, µM (doses to about 53.6 µM), for the others: at the top dose activity, negative = inhibition, most hits filed as inhibitors;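 further: Gal4-VP16 expression switched on by copper sulfate through the metallothionein promoter; on the % scale 0 is the no-effect control and ±100 the full control effect; nearly all actives have a fitted effect of over 50% in size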
S2 tox = Viability Counterscreen for Primary qHTS for Inhibitors of ATXN expression; AID 651635, 2014; 400,000 tested, 0.49% active; Potency, µM (doses to about 56.7 µM), usual class: cytotoxic; S2 cells (HEK-293 line with an ATXN2-luciferase reporter) viability, CellTiter-Fluor protease fluorescence, 24 h; further: nearly all actives have a fitted effect of over 40% in size
RORg inh = qHTS for inhibitors of ROR gamma transcriptional activity; Nuclear receptor ROR-gamma (Mus musculus), P51450; Drosophila S2 Gal4-RORgamma UAS-luciferase reporter, 20 h; Potency, µM (top dose mostly 53.6 µM), inactives show top-dose activity change, negative = inhibition, hits mostly inhibitors; 310,000 tested, 5.4% active; further: on the % scale 0 is the no-effect control and ±100 the full control effect; nearly all actives have a fitted effect of over 60% in size
Target sequence (P51450 whole entry, looked up, the tested form may be a part): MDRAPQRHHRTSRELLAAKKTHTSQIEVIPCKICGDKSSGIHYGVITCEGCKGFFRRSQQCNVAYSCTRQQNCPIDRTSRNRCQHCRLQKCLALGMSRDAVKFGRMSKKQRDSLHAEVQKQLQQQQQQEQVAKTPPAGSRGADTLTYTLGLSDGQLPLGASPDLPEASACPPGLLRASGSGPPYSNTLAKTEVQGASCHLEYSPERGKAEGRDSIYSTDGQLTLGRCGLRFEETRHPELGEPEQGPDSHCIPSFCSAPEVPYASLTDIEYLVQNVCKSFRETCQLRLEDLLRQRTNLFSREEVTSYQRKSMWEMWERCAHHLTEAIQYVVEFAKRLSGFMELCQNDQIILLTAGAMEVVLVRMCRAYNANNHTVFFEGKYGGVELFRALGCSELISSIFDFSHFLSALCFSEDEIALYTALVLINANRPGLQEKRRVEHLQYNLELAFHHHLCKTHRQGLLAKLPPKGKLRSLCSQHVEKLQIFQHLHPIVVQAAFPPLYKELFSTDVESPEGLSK
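In this cell-based reporter format, copper sulfate (700 uM final) drives Gal4–ROR gamma fusion expression from a metallothionein promoter in Drosophila Schneider cells; compounds preincubated 1 hr, reporter read after 20 hr at ambient temperature.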
ATXN2 expr inh = Primary qHTS for Inhibitors of ATXN expression; Potency, µM (top dose mostly 57 µM), without a hit: top-dose activity change, negative = inhibition, hits mostly inhibitors; HEK-293 ATXN2-luciferase reporter, luminescence, 24 h; AID 1745845, 2022; 360,000 tested, 0.72% active; further: on the % scale 0 is the no-effect control and ±100 the full control effect; nearly all actives have a fitted effect of over 55% in size
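ATXN2-luciferase reporter cells (luciferase flanked by upstream and downstream ATXN2 gene portions) were treated 24 h at 37 °C with compounds at up to 57 uM. SteadyGlo luminescence gave expression; GF-AFC fluorescence gave viability.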
TGFb inhibitor = qHTS for Inhibitors of TGF-b; HepG2 CAGA-GFP TGF-b/SMAD3 reporter, GFP fluorescence, 18 h; TGF-beta stimulated, 500 pg/mL final; Potency, µM (highest dose often 46.1 µM), for the others: at the top dose activity, negative = inhibition, usual class: inhibitors; 410,000 tested, 1.2% active; AID 588855, 2011; further: on the % scale 0 is the no-effect control and ±100 the full control effect; nearly all actives have a fitted effect of over 65% in size
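Inhibition was scored as loss of TGF-beta-induced (500 pg/mL final, 18 hours, 37 degrees C) GFP in HEPG2 cells carrying a CAGA-GFP reporter, in DMEM with 1% FBS. Well GFP was summed per cell; Activity was normalised to unstimulated and stimulated DMSO wells, then concentration-response fitting.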
HepG2 viability = qHTS for Inhibitors of TGF-b: Cytotox Counterscreen. 410,000 tested, 0.76% active. AID 588856, 2011. HepG2 CAGA-GFP viability, ATP luminescence, 18 h. Potency, µM (doses to about 46.1 µM), for the others: at the highest dose activity change, negative = cytotoxicity, usual class: cytotoxic
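HepG2 CAGA-GFP cells (1000/well, DMEM with 1% FBS) received compound, then TGF-beta at 500 pg/mL final, and were incubated 18 hours at 37 degrees C. Viability was read by CellTiter-Glo luminescence. Media-only wells were set as complete cell-killing and DMSO as no toxicity.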
The depositor's hits bear a star; i = inactive; ? = inconclusive; nt = not tested or not shown; [ ] = another dose, or the depositor's remark. An excerpt weighted towards active compounds, which were near 6.1% of everything screened. The call rests on the fitted dose curve; in most records, active means well fitted curve in the direction sought with a large enough effect; inconclusive means small, poorly fitted or top-dose-only effect, or another doubt; inactive means no such curve, though single readings can be large; an effect the other way counts as inactive or inconclusive. Potency means the concentration at half of the fitted maximal effect.

SMILES | VP16 counter | S2 tox | RORg inh | ATXN2 expr inh | TGFb inhibitor | HepG2 viability
COC(=O)C1CCN(Cc2ccc3c(c2)CN(C(=O)c2cc(-c4ccc(C)o4)[nH]n2)CCO3)CC1 | nt | i | nt | nt | nt | nt
Cc1cc(C(=O)CSc2nc(N)cc(=O)[nH]2)c(C)n1-c1ccc(OC(F)F)cc1 | 10µM* | i | -38% | -16% | -18% | -10%
COc1cccc(-c2nnc3sc(CN4CCCCC4)cn23)c1 | nt | ? | nt | -7% | -13% | -16%
O=c1c(-c2cc(F)cc(F)c2)nc2cnc(N3CCNCC3)nc2n1Cc1cccs1 | ? | nt | 2.8µM* | nt | nt | nt
CCCCC[n+]1ccn(C2=C([O-])c3ccccc3C(=O)/C2=N\S(=O)(=O)c2ccccc2)c1 | ? | i | ? | ? | ? | 6.3µM*
CC(C)(C)OC(=O)[C@H](Cc1ccccc1)NC(=O)c1nc[nH]c1C(=O)NCCCCCN | nt | i | nt | -4% | -4% | -3%
Cc1cccc2c(-c3ccccc3)cc(=O)[nH]c12 | -7% | i | 10% | 2% | -34% | -29%
COc1cccc(-n2cnc3sc(-c4ccccc4)cc3c2=O)c1 | nt | i | nt | 25% | 0% | 0%
Cc1ccnc(NC(=O)c2ccc([N+](=O)[O-])o2)c1 | ? | i | ? | 46% | ? | -63%
CC(C)(C)NC(=O)C(c1ccncc1)N(Cc1ccco1)C(=O)c1ccc(-c2ccccc2)[nH]1 (stereo not given) | 18µM* | i | 7.1µM* | 29% | -7% | -12%
Cc1c(C(=O)NCC2COCCO2)cnn1-c1nccc(-c2cccs2)n1 (stereo not given) | nt | i | nt | nt | nt | nt
CCCCCc1cc(=O)oc2c(C(CCN(CC)CC)c3ccc(N(C)C)cc3)c(OC)cc(OC)c12 (stereo not given) | -5% | 25µM* | 16% | ? | ? | -109%
Cc1ccc(C)n1-c1c(C(=O)NCC(C)c2ccccc2)sc2ncccc12 (stereo not given) | nt | ? | nt | -15% | 11µM* | -39%
CC(C)CNC(=S)NNC(=O)c1csc2c1CCCC2 | ? | i | 7.1µM* | -20% | ? | -31%
COc1ccccc1-n1cc(-c2ccccc2)[nH]c1=S | 20µM* | ? | 4µM* | nt | -3% | -21%
N#C/C(=C\c1ccc(N2CCOCC2)o1)c1nc2ccccc2[nH]1 | 0% | i | 16µM* | -19% | 259% | -11%
COc1ccc(-c2nc3sc(CCNC(=O)Cc4ccc(Cl)cc4)c(C)n3n2)cc1 | nt | nt | nt | nt | 0% | -9%
COc1ccc(CNC(=O)CC(C)n2nc(C)cc2C)cc1 (stereo not given) | nt | i | nt | 3% | -3% | 2%
CC1Sc2ccc(S(=O)(=O)N3CCN(c4ccccc4)CC3)cc2NC1=O (stereo not given) | -29% | ? | ? | nt | ? | -19%
COC(=O)C(NC(=O)COc1ccccc1)(Nc1nc2c(s1)CCCC2)C(F)(F)F (stereo not given) | 20µM* | i | ? | 3% | -5% | -20%
COc1cccc(NC(=S)N(CCCN2CCCC2)Cc2cccn2Cc2ccc(Cl)cc2)c1 | ? | ? | ? | ? | ? | -178%
Cc1ccc(SCC(=O)Nc2ccc3oc(-c4cccc(Cl)c4)nc3c2)cc1 | nt | i | nt | 17% | -1% | -17%
CCc1cccc(NC(=S)N(CCN(C)C)C(C)c2ccncc2)c1 (stereo not given) | -2% | i | 14µM* | nt | ? | -11%
CCn1c(SCC(=O)Nc2ncc(C(F)(F)F)cc2Cl)nnc1-c1ccccc1 | ? | i | 28% | nt | -6% | -6%
Cc1ccccc1CNC(=O)c1ccc2[nH]c(C)c(C)c2c1 | nt | nt | nt | nt | -25% | -25%
SMILES | VP16 counter | S2 tox | RORg inh | ATXN2 expr inh | TGFb inhibitor | HepG2 viability
CCOc1ccccc1CN1CCCC(c2nc(C)ncc2-c2ccc(F)cc2)C1 (stereo not given) | nt | i | nt | nt | nt | nt
C/C(=N\Nc1nc2ccccc2[nH]1)c1ccc2c(c1)OCCO2 | ? | i | 7.1µM* | 14% | -20% | 0%
CC1(CC(=O)N/N=C/c2cc([N+](=O)[O-])c(O)cc2O)OCCO1 | ? | i | 5.6µM* | -33% | -15% | 0%
S=c1[nH]nc(C2CCCCC2)n1/N=C/c1ccc(Br)cc1 | ? | i | 1.4µM* | 0% | 13% | 11%
O=S(=O)(NCC(c1cccs1)S(=O)(=O)c1ccccc1)c1ccccc1 (stereo not given) | nt | nt | nt | nt | 7.1µM* | 10µM*
Cc1cc(C)cc(NC(=S)N(C)C)c1 | -21% | i | 10µM* | 22% | -4% | -27%
CCOC(=O)N1CCc2c(sc3c2c(=O)n(CCc2ccccc2)c(=O)n3Cc2ccc(F)cc2)C1 | nt | nt | nt | nt | -11% | -13%
CCC(/C=C1\Sc2ccc(OC)cc2N1CC)=C\c1sc2ccc(OC)cc2[n+]1CCCS(=O)(=O)[O-] | ? | 22µM* | 17% | ? | -15% | -4%
COc1ccccc1C(=O)NCc1ccc2c(c1)CCN2C(=O)c1ccncc1 | nt | nt | nt | nt | 8% | -14%
Cc1nn(-c2ccccc2)c(C)c1/C=N/Nc1nc2ccccc2[nH]1 | -2% | ? | 5% | -9% | ? | -46%
O=C(CNC(=O)c1sc2ccccc2c1Cl)NC1CC1 | 26% | i | 5% | 31% | 4% | 1%
Cc1cc(=O)n(C(C)C(=O)NCc2ccccc2Cl)c2c1c(C)nn2-c1ccccc1 (stereo not given) | nt | i | nt | 3% | -7% | -22%
O=C(/C=C/c1ccc([N+](=O)[O-])s1)N1CCN(c2ccccc2)CC1 | -1% | ? | -17% | nt | ? | -58%
C/C(=N\NC(=O)c1cc(Br)ccc1O)c1ccccn1 | 0.28µM* | i | 0.4µM* | ? | ? | -27%
Fc1ccc(Nc2c(-c3ccccn3)nc3ccc(Cl)cn23)cc1 | nt | i | nt | 2% | -21% | -2%
CCOCCn1cnc2sc(C(=O)Nc3nc(C)c(C(=O)OCC)s3)c(C)c2c1=O | -10% | nt | 4.5µM* | nt | nt | nt
COc1cccc(OCC(=O)Nc2nnc3n2CCS3)c1 | nt | i | nt | 8% | 20% | -1%
Cc1nn(-c2ccccc2)c(Cl)c1/C=N/Nc1nc2ccccc2n1C | 3.5µM* | ? | 1.1µM* | nt | ? | -54%
Cc1nnsc1C(=O)NC1CCCc2c1cnn2-c1ccc(C(C)(C)C)cc1 (stereo not given) | 6.3µM* | i | -37% | -23% | 13% | -25%
C[C@@H](c1ccccc1)N1C[C@@H](COCc2ccccc2)Oc2cc(N3CC[C@@H](N(C)C)C3)ccc2S1(=O)=O | nt | 20µM* | nt | 28µM* | nt | nt
CC(=O)N1CCC2(CC1)C/C(=N\NC(=S)Nc1ccccc1F)c1cc(O)ccc1O2 | -5% | i | 13µM* | -10%[11.3 µM] | -5% | -37%
Cc1cc(C)n(-c2ncc3c(n2)N(CCO)CCOC3=O)n1 | 4% | i | 4% | nt | 1% | -2%
